Values joined by “and” are separate entries in the source; they are usually repeats but may differ in a detail not shown here. Identical values can stand only once. Records with an inconclusive call do not appear. Entries that show only a call come without a potency. Some structures have more than one record in an assay (separate samples or runs), and their calls can disagree. Active and inactive are the calls of the source. Unless noted, calls follow the shape of the dose curve; as a rule, active = well fitted curve in the direction sought with a large enough effect in the repeat runs; inconclusive = weak or mixed curves; inactive = no such curve, though single readings can be large; an effect the other way counts as inactive or inconclusive. Residues, ends and D or L forms follow the SMILES beside them.
Legend:
[1] = molecular target: Thyrotropin-releasing hormone receptor (Homo sapiens) (UniProt P34981); experiment: qHTS assay to identify small molecule agonists of the thyrotropin-releasing hormone receptor (TRHR) signaling pathway (AID 1346891; calls by dose curve;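 also: HEK293 cells expressing TRHR with calcium dye readout; series mostly up to about 58 µM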)
Chain of Thyrotropin-releasing hormone receptor (Homo sapiens) (P34981 whole entry, looked up): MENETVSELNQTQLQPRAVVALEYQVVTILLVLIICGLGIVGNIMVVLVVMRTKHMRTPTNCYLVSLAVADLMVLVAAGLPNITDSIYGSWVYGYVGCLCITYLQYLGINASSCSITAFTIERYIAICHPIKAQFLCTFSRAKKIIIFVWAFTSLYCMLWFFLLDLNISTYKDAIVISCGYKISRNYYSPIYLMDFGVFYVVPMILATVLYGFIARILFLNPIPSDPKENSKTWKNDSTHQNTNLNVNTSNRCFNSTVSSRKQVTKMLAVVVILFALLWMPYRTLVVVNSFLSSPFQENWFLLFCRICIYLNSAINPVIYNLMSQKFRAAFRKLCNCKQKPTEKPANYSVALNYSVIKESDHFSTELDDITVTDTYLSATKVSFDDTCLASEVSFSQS
Outline: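 Agonist-mode calcium mobilisation screen: TRHR-transfected HEK293 cells cultured overnight (18 h), dye-loaded for 2 h at 37 °C, exposed to compounds, and monitored by fluorescence for 3 min.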

[2] = Human pregnane X receptor (PXR) small molecule agonists, qHTS cell viability counter screen (AID 1346977); also: nearly all actives have a fitted effect of over 50% in size; also: potency is read from the fitted curve at half-maximal effect
Outline: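 Measures live-cell protease fluorescence (CellTiter-Fluor) in PXR-Luc HepG2 cells treated 24hr with compounds at 37C. Cells had 5hr to attach before pin transfer of DMSO solutions.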

[3] = Caspase-3/7 induction in HepG2 cells by small molecules, qHTS assay (AID 1346978); also: nearly all actives have a fitted effect of over 15% in size; also: potency is read from the fitted curve at half-maximal effect
Outline: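 Wild-type HepG2 cells (2,000/well) were settled 5 h at 37 C, 5% CO2, then exposed to compounds in DMSO for 17 h. Caspase-3/7 activity was read by luminescence 30 min after adding Caspase-Glo 3/7 reagent at room temperature.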

[4] = Caspase-3/7 induction in CHO-K1 cells by small molecules, qHTS cell viability counter screen (AID 1346979); also: nearly all actives have a fitted effect of over 35% in size; also: potency is read from the fitted curve at half-maximal effect
Outline: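 In the same wells as the caspase read, viability of compound-treated wild-type CHO-K1 cells was assessed using CellTiter-Fluor, added after 16hr at 37C and measured by fluorescence following 1hr further incubation.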

[5] = Caspase-3/7 induction in CHO-K1 cells by small molecules, qHTS assay (AID 1346980); also: nearly all actives have a fitted effect of over 15% in size
Outline: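 Wild-type cells were seeded at 1,500 per well and settled 5 hr at 37 C, 5% CO2, then exposed to DMSO-dissolved compounds for 17 hr. Caspase-Glo 3/7 reagent was added, and luminescence was read after 30min at room temperature.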

[6] = Caspase-3/7 induction in HepG2 cells by small molecules, qHTS cell viability counter screen (AID 1346981); also: series mostly up to about 92 µM; nearly all actives have a fitted effect of over 30% in size
Outline: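 In this quantitative HTS counter screen, compounds delivered in DMSO were left on unmodified HepG2 cells for 16 hr at 37 C. Viability was then determined fluorometrically with CellTiter-Fluor, in parallel with caspase-3/7 induction in the same wells.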

[7] = molecular target: Nuclear receptor subfamily 1 group I member 2 (Homo sapiens) (UniProt O75469); experiment: Human pregnane X receptor (PXR) small molecule agonists, qHTS assay (AID 1346982); also: nearly all actives have a fitted effect of over 35% in size; also: potency is read from the fitted curve at half-maximal effect
Chain of Nuclear receptor subfamily 1 group I member 2 (Homo sapiens) (O75469 whole entry, looked up): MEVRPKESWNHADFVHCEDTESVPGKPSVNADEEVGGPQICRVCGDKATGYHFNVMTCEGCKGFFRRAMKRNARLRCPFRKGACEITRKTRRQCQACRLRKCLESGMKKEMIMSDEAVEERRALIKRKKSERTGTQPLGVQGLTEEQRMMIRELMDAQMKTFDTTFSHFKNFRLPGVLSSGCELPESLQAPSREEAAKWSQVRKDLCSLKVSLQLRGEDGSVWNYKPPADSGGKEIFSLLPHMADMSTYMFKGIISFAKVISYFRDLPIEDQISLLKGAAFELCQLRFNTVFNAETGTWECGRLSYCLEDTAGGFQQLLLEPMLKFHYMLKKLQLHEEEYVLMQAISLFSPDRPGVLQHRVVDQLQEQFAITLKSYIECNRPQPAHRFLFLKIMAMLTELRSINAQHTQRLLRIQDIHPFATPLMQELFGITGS
Outline: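 Reporter HepG2 cells expressing PXR-Luc are cultured in charcoal-stripped FBS (5%), treated with compounds for 24 hr at 37 C, and assayed by ONE-Glo luminescence after 30 min at room temperature.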

[8] = molecular target: Cytochrome P450 2D6 (Homo sapiens) (UniProt P10635); experiment: Cytochrome P450 Family 2 Subfamily D Member 6 (CYP2D6) small molecule antagonists: luciferase reporter qHTS assay (AID 1671196); also: nearly all actives have a fitted effect of over 50% in size; also: potency is read from the fitted curve at half-maximal effect
Chain of Cytochrome P450 2D6 (Homo sapiens) (P10635 whole entry, looked up): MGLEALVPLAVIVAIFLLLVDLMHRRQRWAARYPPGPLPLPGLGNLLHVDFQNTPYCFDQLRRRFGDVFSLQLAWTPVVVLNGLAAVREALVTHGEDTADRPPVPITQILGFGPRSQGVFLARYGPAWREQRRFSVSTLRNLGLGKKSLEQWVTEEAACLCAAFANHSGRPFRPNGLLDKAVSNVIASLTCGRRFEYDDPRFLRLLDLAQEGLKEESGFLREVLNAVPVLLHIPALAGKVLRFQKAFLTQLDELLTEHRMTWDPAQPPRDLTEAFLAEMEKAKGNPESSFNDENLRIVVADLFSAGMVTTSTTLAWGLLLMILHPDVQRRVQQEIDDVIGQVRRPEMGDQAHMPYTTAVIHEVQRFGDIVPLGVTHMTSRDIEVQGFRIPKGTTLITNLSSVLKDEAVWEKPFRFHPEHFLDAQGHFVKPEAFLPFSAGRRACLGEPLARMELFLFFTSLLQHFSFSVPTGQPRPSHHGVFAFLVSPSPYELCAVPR
Outline: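 Test chemicals meet CYP2D6 plus proluciferin substrate (10 min, RT); NADPH regenerating solution then drives turnover for 1 h. Detection reagent halts the reaction; luminescence measured after 20 min.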

[9] = molecular target: Cytochrome P450 2C9 (Homo sapiens) (UniProt P11712); experiment: Cytochrome P450 Family 2 Subfamily C Member 9 (CYP2C9) small molecule antagonists: luciferase reporter qHTS assay (AID 1671198); also: nearly all actives have a fitted effect of over 50% in size; also: potency is read from the fitted curve at half-maximal effect
Chain of Cytochrome P450 2C9 (Homo sapiens) (P11712 whole entry, looked up): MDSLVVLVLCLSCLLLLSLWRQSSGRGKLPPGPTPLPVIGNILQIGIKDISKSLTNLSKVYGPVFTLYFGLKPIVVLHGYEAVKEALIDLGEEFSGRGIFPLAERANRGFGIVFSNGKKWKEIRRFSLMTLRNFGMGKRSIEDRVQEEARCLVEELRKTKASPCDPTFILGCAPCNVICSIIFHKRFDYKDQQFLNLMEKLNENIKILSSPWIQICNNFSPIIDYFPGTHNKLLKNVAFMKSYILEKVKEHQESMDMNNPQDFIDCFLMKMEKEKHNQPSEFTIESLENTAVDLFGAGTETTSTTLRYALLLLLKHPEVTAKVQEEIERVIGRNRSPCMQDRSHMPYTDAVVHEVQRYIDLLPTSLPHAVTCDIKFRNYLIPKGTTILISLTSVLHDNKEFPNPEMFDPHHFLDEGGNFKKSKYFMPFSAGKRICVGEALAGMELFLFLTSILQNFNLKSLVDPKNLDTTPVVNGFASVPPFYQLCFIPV
Outline: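 CYP2C9 activity was measured with a P450-Glo proluciferin substrate. Enzyme–substrate mix was held with compound for 10 min at room temperature, then NADPH regeneration solution was added for 1 h at 37C. Luciferin product was read as luminescence.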

[10] = molecular target: Cytochrome P450 1A2 (Homo sapiens) (UniProt P05177); experiment: Cytochrome P450 Family 1 Subfamily A Member 2 (CYP1A2) small molecule antagonists: luciferase reporter qHTS assay (AID 1671199); also: nearly all actives have a fitted effect of over 50% in size; also: potency is read from the fitted curve at half-maximal effect
Chain of Cytochrome P450 1A2 (Homo sapiens) (P05177 whole entry, looked up): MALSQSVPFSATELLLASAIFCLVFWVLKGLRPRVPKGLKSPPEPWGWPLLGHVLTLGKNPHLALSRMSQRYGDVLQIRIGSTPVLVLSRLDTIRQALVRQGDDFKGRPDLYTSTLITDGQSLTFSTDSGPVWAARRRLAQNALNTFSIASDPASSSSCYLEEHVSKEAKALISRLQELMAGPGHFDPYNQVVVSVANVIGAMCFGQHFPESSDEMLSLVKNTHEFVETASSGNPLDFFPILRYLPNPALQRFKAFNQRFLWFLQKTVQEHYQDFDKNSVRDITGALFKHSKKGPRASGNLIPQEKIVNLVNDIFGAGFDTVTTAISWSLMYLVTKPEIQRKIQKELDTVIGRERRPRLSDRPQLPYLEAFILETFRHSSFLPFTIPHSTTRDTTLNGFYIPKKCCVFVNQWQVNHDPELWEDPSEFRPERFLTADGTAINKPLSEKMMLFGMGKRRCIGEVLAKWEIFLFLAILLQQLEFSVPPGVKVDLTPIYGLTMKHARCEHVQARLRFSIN
Outline: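 Steps: enzyme-substrate mix dispensed; test compounds and furafylline control pinned in; 10 min room temperature; NADPH regeneration solution added, 1 h; reaction stopped with luciferin detection reagent; luminescence read after 20 min.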

[11] = molecular target: Voltage-gated inwardly rectifying potassium channel KCNH2 (Homo sapiens) (UniProt Q12809); experiment: Human Ether-a-go-go-Related Gene (hERG) channel small molecule antagonists: fluorescence cell-based qHTS assay (AID 1671200)
Chain of Voltage-gated inwardly rectifying potassium channel KCNH2 (Homo sapiens) (Q12809 whole entry, looked up): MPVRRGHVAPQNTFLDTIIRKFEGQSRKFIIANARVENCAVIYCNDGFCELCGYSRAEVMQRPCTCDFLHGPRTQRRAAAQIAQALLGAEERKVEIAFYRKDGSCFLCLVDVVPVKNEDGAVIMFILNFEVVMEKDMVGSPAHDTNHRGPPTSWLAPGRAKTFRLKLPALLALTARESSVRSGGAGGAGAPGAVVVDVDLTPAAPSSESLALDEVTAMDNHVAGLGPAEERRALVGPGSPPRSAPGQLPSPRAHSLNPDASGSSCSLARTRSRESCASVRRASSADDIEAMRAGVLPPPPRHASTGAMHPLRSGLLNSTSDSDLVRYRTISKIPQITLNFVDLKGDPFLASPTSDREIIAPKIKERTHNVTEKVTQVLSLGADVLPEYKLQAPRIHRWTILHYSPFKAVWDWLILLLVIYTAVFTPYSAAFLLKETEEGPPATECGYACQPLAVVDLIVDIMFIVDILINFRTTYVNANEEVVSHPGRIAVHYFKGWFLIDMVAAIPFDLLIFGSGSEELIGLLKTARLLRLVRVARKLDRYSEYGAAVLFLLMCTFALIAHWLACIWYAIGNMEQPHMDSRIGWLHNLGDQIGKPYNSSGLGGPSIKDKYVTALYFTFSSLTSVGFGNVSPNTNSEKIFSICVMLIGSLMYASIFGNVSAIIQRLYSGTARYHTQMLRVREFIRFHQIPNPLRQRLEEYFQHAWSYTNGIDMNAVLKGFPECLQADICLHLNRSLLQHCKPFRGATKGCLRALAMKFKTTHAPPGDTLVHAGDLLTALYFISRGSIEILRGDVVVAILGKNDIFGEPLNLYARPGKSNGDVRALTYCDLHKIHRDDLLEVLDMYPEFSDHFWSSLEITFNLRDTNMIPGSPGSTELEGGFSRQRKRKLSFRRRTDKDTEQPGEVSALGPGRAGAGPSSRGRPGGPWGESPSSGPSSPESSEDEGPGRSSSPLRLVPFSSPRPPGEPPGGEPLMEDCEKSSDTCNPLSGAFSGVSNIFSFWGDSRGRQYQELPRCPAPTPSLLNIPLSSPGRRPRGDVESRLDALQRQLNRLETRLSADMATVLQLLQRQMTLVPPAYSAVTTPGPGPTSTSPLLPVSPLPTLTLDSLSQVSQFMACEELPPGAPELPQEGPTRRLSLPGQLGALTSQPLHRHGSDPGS
Outline: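 Quantitative HTS in hERG-U2OS cells: thallium entry through the channel reports activity, read as continuous 480/540 nm fluorescence over 2 min after stimulus addition.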

[12] = molecular target: Cytochrome P450 3A4 (Homo sapiens) (UniProt P08684); experiment: Cytochrome P450 Family 3 Subfamily A Member 4 (CYP3A4) small molecule antagonists: luciferase reporter qHTS assay (AID 1671201); also: nearly all actives have a fitted effect of over 50% in size; also: potency is read from the fitted curve at half-maximal effect
Chain of Cytochrome P450 3A4 (Homo sapiens) (P08684 whole entry, looked up): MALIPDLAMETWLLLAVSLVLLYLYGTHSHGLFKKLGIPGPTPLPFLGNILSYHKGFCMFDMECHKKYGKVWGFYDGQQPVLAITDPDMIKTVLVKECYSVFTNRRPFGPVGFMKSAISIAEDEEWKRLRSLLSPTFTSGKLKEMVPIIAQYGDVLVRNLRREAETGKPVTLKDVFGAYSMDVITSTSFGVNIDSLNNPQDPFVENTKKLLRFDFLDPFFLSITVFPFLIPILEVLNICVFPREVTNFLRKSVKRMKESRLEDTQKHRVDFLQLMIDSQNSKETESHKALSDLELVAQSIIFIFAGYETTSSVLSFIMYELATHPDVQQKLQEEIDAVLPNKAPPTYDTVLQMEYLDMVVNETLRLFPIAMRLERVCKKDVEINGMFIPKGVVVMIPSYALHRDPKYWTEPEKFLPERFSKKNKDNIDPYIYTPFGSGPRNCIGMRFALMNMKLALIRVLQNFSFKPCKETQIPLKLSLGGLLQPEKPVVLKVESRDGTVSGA
Outline: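 Inhibition of CYP3A4 is measured as loss of light: the enzyme converts a proluciferin substrate to luciferin, detected luminescently. Reaction ran 1 h at room temperature with NADPH regeneration after a 10 min compound preincubation.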

[13] = molecular target: Nuclear receptor subfamily 1 group I member 2 (Rattus norvegicus) (UniProt Q9R1A7); experiment: Rat pregnane X receptor (rPXR) activation by small molecules, qHTS assay (AID 1346983); conditions: rPXR luciferase reporter cells, One-Glo luminescence, 24 h; stronger effect = higher value; also: nearly all actives have a fitted effect of over 20% in size
Chain of Nuclear receptor subfamily 1 group I member 2 (Rattus norvegicus) (Q9R1A7 whole entry, looked up): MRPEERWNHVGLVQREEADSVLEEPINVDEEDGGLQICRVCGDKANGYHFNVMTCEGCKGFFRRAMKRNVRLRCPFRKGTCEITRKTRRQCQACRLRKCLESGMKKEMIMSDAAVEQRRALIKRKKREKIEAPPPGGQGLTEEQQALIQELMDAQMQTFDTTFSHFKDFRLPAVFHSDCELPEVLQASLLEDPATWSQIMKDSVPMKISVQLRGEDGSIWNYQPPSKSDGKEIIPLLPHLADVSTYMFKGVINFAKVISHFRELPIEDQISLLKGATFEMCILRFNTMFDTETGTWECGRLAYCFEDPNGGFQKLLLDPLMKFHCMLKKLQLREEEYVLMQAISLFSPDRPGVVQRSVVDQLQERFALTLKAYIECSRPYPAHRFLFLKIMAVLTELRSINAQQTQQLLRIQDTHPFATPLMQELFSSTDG
Outline: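 Cell-based rPXR luciferase reporter assay, 2,000 cells per well, rested 5hr at 37 C before compound addition in DMSO, then 24 hr at 37 C. One-Glo reagent was added and luminescence read after 30 min at room temperature.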

[14] = molecular target: Nuclear receptor subfamily 1 group I member 2 (Homo sapiens) (UniProt O75469); experiment: CYP3A4 induction through human pregnane X receptor (PXR) by small molecules, qHTS assay (AID 1346984); also: nearly all actives have a fitted effect of over 40% in size
Outline: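 Induction measured in HepG2-based DPX-2 cells co-expressing human PXR and a CYP3A4 promoter-driven luciferase. After a 24-hour compound exposure, cells received CYP3A4 luciferin substrate at 3uM final for 3 hours, and light output was then recorded.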

[15] = molecular target: Nuclear receptor subfamily 1 group I member 2 (Homo sapiens) (UniProt O75469); experiment: Human pregnane X receptor (PXR) activation by small molecules, qHTS assay (AID 1346985); also: nearly all actives have a fitted effect of over 40% in size; also: potency is read from the fitted curve at half-maximal effect
Outline: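 DPX-2 cells (HepG2 co-transfected with a PXR response element and a CYP3A4-promoter luciferase construct) were seeded at 2,000 per well, rested 5 hr at 37C, then exposed to DMSO-dissolved compounds for 24 hr. Activation was read as luciferase luminescence.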

[16] = molecular target: Cytochrome P450 2C19 (Homo sapiens) (UniProt P33261); experiment: Cytochrome P450 Family 2 Subfamily C Member 19 (CYP2C19) small molecule antagonists: luciferase reporter qHTS assay (AID 1671197); also: nearly all actives have a fitted effect of over 65% in size; also: potency is read from the fitted curve at half-maximal effect
Chain of Cytochrome P450 2C19 (Homo sapiens) (P33261 whole entry, looked up): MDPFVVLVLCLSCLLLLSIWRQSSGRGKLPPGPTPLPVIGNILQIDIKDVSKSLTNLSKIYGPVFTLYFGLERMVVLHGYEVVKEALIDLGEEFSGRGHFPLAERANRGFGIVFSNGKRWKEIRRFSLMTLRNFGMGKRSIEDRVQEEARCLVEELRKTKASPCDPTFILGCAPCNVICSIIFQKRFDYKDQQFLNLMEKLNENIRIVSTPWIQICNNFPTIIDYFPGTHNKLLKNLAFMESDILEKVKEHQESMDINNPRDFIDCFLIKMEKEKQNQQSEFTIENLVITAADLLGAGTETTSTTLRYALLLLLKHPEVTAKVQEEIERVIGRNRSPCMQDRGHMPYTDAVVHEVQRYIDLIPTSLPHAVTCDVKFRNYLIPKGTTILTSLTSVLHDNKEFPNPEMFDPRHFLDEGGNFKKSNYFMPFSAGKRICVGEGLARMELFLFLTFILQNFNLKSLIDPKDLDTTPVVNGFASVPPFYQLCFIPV
Outline: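 First, compounds are pinned into enzyme-substrate mix and held 10 min at room temperature. Second, NADPH regeneration solution is added and plates incubate 1 h at 37C. Third, detection reagent is added and luminescence read after 20 min.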

Structure (SMILES)	outcome [1]	Potency [2]	Potency [3]	Potency [4]	outcome [5]	Potency [6]	Potency [7]	Potency [8]	Potency [9]	Potency [10]	outcome [11]	Potency [12]	max activation [13]	outcome [14]	Potency [15]	Potency [16]
Cc1noc(NS(=O)(=O)c2ccc(N)cc2)c1C	inactive	inactive	inactive	inactive	inactive	inactive	inactive	inactive	inactive	inactive	inactive	inactive				
CC(O)CO (stereo unspecified)	inactive	inactive	inactive	inactive	inactive	inactive	inactive	inactive and 1.56 µM (active)	inactive	inactive	inactive	27.2 µM (active) and inactive	1.42% (inactive)	inactive	inactive	
O=C(c1ccccc1)C(O)c1ccccc1 (stereo unspecified)	inactive	inactive	inactive	inactive	inactive	inactive	inactive	39.6 µM (active) and inactive	inactive	31.4 µM (active) and 12.9 µM (active)	inactive	inactive	-4.09% (inactive)	inactive	inactive	
O=C(O)CCC(=O)O	inactive	inactive	inactive	inactive	inactive	inactive	inactive	inactive	inactive	inactive	inactive	inactive	-3.42% (inactive)	inactive	inactive	
c1ccc2[nH]ccc2c1	inactive	17.8 µM (active) and inactive	inactive	6.01 µM (active) and inactive	inactive	inactive	inactive	inactive	35 µM (active) and inactive	35 µM (active) and 35.6 µM (active) and 17.4 µM (active)	inactive	inactive	-4.01% (inactive)	inactive	inactive	49.4 µM (active) and inactive
CC(=O)Nc1nnc(S(N)(=O)=O)s1	inactive	inactive	inactive	inactive	inactive	inactive	inactive	inactive	inactive	inactive	inactive	inactive				inactive
Cc1ccccc1C(OCCN(C)C)c1ccccc1 (stereo unspecified)	inactive	inactive	inactive	inactive	inactive	inactive	inactive and 9.69 µM (active)		inactive	inactive and 31.7 µM (active)		inactive	-0.826% (inactive)	inactive	inactive	
Nc1ccc(S(=O)(=O)c2ccc(N)cc2)cc1	inactive	inactive	inactive	inactive	inactive	inactive	inactive	inactive	inactive	inactive	inactive	inactive				
Cc1cc(=O)[nH]c(=S)[nH]1	inactive	inactive	inactive	inactive	inactive	inactive	inactive	inactive	inactive	inactive	inactive	inactive	-8.17% (inactive)	inactive	inactive	
CC(C)[C@@H]1CC[C@@H](C)C[C@H]1O	inactive	inactive	69.5 µM (active) and inactive	inactive	inactive	inactive	31 µM (active) and inactive	inactive	inactive	inactive	inactive	inactive	-1.21% (inactive)	inactive	inactive	
CC(O)C(=O)O (stereo unspecified)	inactive	inactive	inactive	inactive	inactive	inactive	inactive	inactive and 11 µM (active)	inactive	inactive and 24.5 µM (active)	inactive	inactive	-1.38% (inactive)	inactive	inactive	
C/C=C/c1ccc(OC)cc1	inactive	inactive	inactive	inactive	inactive	inactive	inactive	inactive	inactive and 13.8 µM (active)	inactive and 17.4 µM (active)	inactive		-1.43% (inactive)	inactive	inactive	
NC(=O)c1cnccn1	inactive	inactive	inactive	inactive	inactive	inactive	inactive	19.7 µM (active) and inactive	inactive	inactive	inactive	inactive				
OCCc1ccccc1	inactive	inactive	inactive	inactive	inactive	inactive	inactive	inactive	inactive	inactive	inactive	inactive				inactive
CC(=O)OCC(COC(C)=O)OC(C)=O	inactive	inactive	inactive	inactive	inactive	inactive	inactive and 4.33 µM (active)	inactive	inactive	62.5 µM (active) and inactive	inactive	inactive	3.67% (inactive)	inactive	inactive	inactive
O=S(=O)(O)c1ccc2cc(O)ccc2c1	inactive	inactive	inactive	inactive	inactive	inactive	inactive	inactive	inactive	inactive and 39.9 µM (active)	inactive	inactive				
CCCC(CCC)C(=O)O	inactive	inactive	inactive	inactive	inactive	inactive	inactive	inactive	79.6 µM (active) and inactive	5.62 µM (active) and inactive	inactive	inactive	6.66% (inactive)	inactive	inactive	
O=C(O)CS	inactive	inactive	inactive	inactive and 61.6 µM (active)	inactive	inactive	inactive	inactive	inactive	inactive	inactive	inactive				inactive
Nc1ccn([C@H]2CC[C@@H](CO)O2)c(=O)n1	inactive	inactive	inactive	inactive	inactive	inactive	inactive	inactive	inactive	inactive	inactive	inactive				78.3 µM (active) and inactive
O=C(C1CCCCC1)N1CC(=O)N2CCc3ccccc3C2C1 (stereo unspecified)	inactive	inactive	inactive	inactive	inactive	inactive	30.6 µM (active)	inactive	inactive	31.7 µM (active) and 28.3 µM (active) and 17.4 µM (active)	inactive					7.95 µM (active) and 17.8 µM (active) and 9.77 µM (active)
COC(=O)[C@H](Cc1ccccc1)NC(=O)[C@@H](N)CC(=O)O (H-Asp-Phe-OMe)	inactive	inactive	inactive	inactive	inactive	inactive	inactive	inactive	inactive	inactive	inactive	inactive	-3.24% (inactive) and -1.16% (inactive)	inactive	inactive	inactive
C1N2CN3CN1CN(C2)C3	inactive	inactive	inactive	inactive	inactive	inactive	inactive	inactive	inactive	inactive and 15.5 µM (active)	inactive	inactive				
CCCCOC(=O)CC(CC(=O)OCCCC)(OC(C)=O)C(=O)OCCCC	inactive	inactive	inactive	inactive	inactive	inactive	6.68 µM (active) and 12.3 µM (active) and 13.7 µM (active)	inactive	2.75 µM (active) and 2.86 µM (active) and 2.52 µM (active)				0.822% (inactive)		25.1 µM (active)	
Oc1ccc(/C=C/c2cc(O)cc(O)c2)cc1	inactive	inactive	inactive	69.2 µM (active) and 61.1 µM (active)	inactive	inactive	61.7 µM (active) and 30.6 µM (active) and 29.8 µM (active)				inactive		-1.25% (inactive)	inactive		
CC(O)CN(CCN(CC(C)O)CC(C)O)CC(C)O (stereo unspecified)	inactive	inactive	inactive	inactive	inactive	inactive	inactive	36.2 µM (active)	inactive	inactive	inactive	inactive	-4.71% (inactive)	inactive	inactive	inactive
CCCCCCCCCCCCCCCC(=O)O	inactive	inactive	inactive	inactive	inactive	inactive	inactive	inactive	inactive	39.9 µM (active) and inactive	inactive	inactive		inactive	inactive	
CC1(C)[C@@H]2CC[C@@]1(C)C(=O)C2	inactive	inactive	inactive	inactive	inactive	inactive	inactive	inactive	inactive	inactive	inactive	inactive	-1.13% (inactive)	inactive	inactive	
CCCCC1C(=O)N(c2ccccc2)N(c2ccccc2)C1=O	inactive	inactive	inactive	inactive	inactive	inactive	27.1 µM (active) and 24.3 µM (active)	inactive	9.96 µM (active) and 31.7 µM (active) and 17.4 µM (active)	inactive	inactive					
O=c1cc[nH]c(=S)[nH]1	inactive	inactive	30.8 µM (active) and inactive	inactive	inactive	inactive	61.5 µM (active) and inactive	inactive	40.2 µM (active) and inactive	71.5 µM (active) and 36.7 µM (active) and 24.5 µM (active)	inactive	inactive	-8.7% (inactive)	inactive	inactive	
